{"source": "ChEMBL document CHEMBL4513216", "about": "“Probing the Open Global Health Chemical Diversity Library for Multistage-Active Starting Points for Next-Generation Antimalarials” (ACS Infect Dis, 2020)", "note": "About 8,600 (12%) of roughly 69,000 compounds showed an effect of 50% or more. Shown is part of a subset that was picked to be rich in strong results.", "data": [{"system": "Plasmodium berghei", "assay": "Screen against P. berghei liver stage (PbLuc), transformed with Luciferase, at 10uM", "format": "functional, HepG2", "conditions": "tested at 10 uM", "units": {"INHIBITION": "%"}, "values": [{"smiles": "COc1cc(CNCc2c(C)nn(CC(C)C)c2N(C)C)ccn1", "INHIBITION": 77.1}, {"smiles": "Cc1cc2nc(C(C)C)cc(N(C)CC3CCCN(CCO)C3)n2n1", "note": "(centres undefined)", "INHIBITION": 58.5}, {"smiles": "CCC(C)(N)c1nc(=O)c(C(C)C)c(C)[nH]1", "note": "(centres undefined)", "INHIBITION": 24.8}, {"smiles": "CCC(CC)CN1CCN(CC(=O)Nc2ccc3nsnc3c2)CC1", "INHIBITION": 8.99}, {"smiles": "CC(NC(=O)NCCCn1cncn1)c1ccc(C(F)(F)F)cc1", "note": "(centres undefined)", "INHIBITION": -16.88}, {"smiles": "CCCN1CCN(C(=O)c2cnccc2C)[C@H]2CS(=O)(=O)C[C@H]21", "INHIBITION": 19.4}, {"smiles": "Cc1cc(CN2C[C@@H]3COC[C@]3(CNC(=O)c3ccco3)C2)no1", "INHIBITION": 20.6}, {"smiles": "CCCc1nc(C)c(CN2CC3(CCOC3)CCC2=O)s1", "note": "(centres undefined)", "INHIBITION": 33.7}, {"smiles": "c1ccn(Cc2noc3c2CN(Cc2ccsc2)CC3)c1", "INHIBITION": 49.1}, {"smiles": "CC(C)c1nn(C)c(N(C)C)c1CNCc1ccc(N(C)C)nc1", "INHIBITION": 13.5}, {"smiles": "COc1ncccc1C(=O)Nc1cccc(C[S+](C)[O-])c1C", "note": "(centres undefined)", "INHIBITION": -32.2}, {"smiles": "O=C(c1ccc2[nH]ccc2c1)N1Cc2nc(CN3CCCCC3)oc2C1", "INHIBITION": 50.7}, {"smiles": "Cc1nc(C)n(CC2CCCN(Cc3cc(C#N)ccc3F)C2)n1", "note": "(centres undefined)", "INHIBITION": -2.53}, {"smiles": "Cc1ccccc1N1CCN(C(=O)CCc2nncn2C)C(C)C1", "note": "(centres undefined)", "INHIBITION": 8.38}, {"smiles": "CCC(=O)N1CCC(O)(c2ncc(OC)nc2OC)CC1", "INHIBITION": 0.0932}, {"smiles": "Cc1ccc(NC2CCCN(C3Cc4ccccc4C3)C2)nn1", "note": "(centres undefined)", "INHIBITION": 34.9}, {"smiles": "O=C(O)c1ccc(S(=O)(=O)Nc2cnn(CC(F)(F)F)c2)cc1", "INHIBITION": 72.8}, {"smiles": "COc1ccc(CSc2nnc(N)n2C2CC2)cc1F", "INHIBITION": -16.3}, {"smiles": "CN(Cc1cccc(OCCO)c1)Cc1cccc2ncccc12", "INHIBITION": 76.6}, {"smiles": "Cc1nc[nH]c1C(=O)N1CCCC2(C1)C(=O)N(C)c1ccccc12", "note": "(centres undefined)", "INHIBITION": 9.57}, {"smiles": "CC(C)(C)OC(=O)N1CCC(C(=O)NCc2cc3ccccc3[nH]2)C1", "note": "(centres undefined)", "INHIBITION": -8.4}, {"smiles": "Cc1cc(C)n(CC2CN(CC(=O)NC3CCCCC3)CCO2)n1", "note": "(centres undefined)", "INHIBITION": 8.64}, {"smiles": "O=C(NCc1cccs1)[C@@H]1CC[C@@H]2[C@@H](CCN2CC2CCC2)O1", "INHIBITION": 30.3}, {"smiles": "COc1ccc(Oc2cccc(C#N)n2)cc1CN1CCCC1", "INHIBITION": 25.4}, {"smiles": "CN(CC(F)(F)F)C(=O)Cn1cc(NC(=O)C(C)(C)C)cn1", "INHIBITION": -0.551}, {"smiles": "CSc1cc2c(cc1NC(=O)NCc1ccncc1)OCCO2", "INHIBITION": 8.4}, {"smiles": "COC(=O)c1ccccc1C(=O)N(CCN(C)C)Cc1sccc1C", "INHIBITION": 8.03}, {"smiles": "CCCn1ccnc1CN1CCCC1c1ccccn1", "note": "(centres undefined)", "INHIBITION": 56.7}, {"smiles": "CC(C)(C)OC(=O)N1CCN(c2ccc(F)cc2)CC1C(=O)O", "note": "(centres undefined)", "INHIBITION": -5.8}, {"smiles": "CC(=O)Nc1cc(Br)cnc1OCC(F)(F)F", "INHIBITION": 30.3}, {"smiles": "CN(C)CCN1CCOCC2(CCCN(C(=O)Cc3ccccc3)C2)C1", "note": "(centres undefined)", "INHIBITION": 29}, {"smiles": "O=C(c1ccoc1)N1CCCC2(CCC(=O)N2Cc2cccnc2)C1", "note": "(centres undefined)", "INHIBITION": 42.3}, {"smiles": "O=C1CN(Cc2cn(CC3CCN(C4CCSCC4)CC3)nn2)CCN1", "INHIBITION": 32.2}, {"smiles": "CC(C)(C)c1nnc(CN(Cc2cccs2)CC2CCCO2)o1", "note": "(centres undefined)", "INHIBITION": 44}, {"smiles": "Cc1cc(N2CCC(n3cc(CN4CCNCC4)nn3)CC2)ccn1", "INHIBITION": 49.9}, {"smiles": "Cc1cc(NC(=O)N2CCN(c3cccs3)CC2)ccc1C(N)=O", "INHIBITION": 41}, {"smiles": "Cc1cccc(CN2C[C@@H]3[C@@H](C(=O)NCC(C)C)CCS(=O)(=O)[C@@H]3C2)c1", "INHIBITION": -41.9}, {"smiles": "O=S(=O)(c1ccc(Cl)s1)N1CCCC(c2ncc[nH]2)C1", "note": "(centres undefined)", "INHIBITION": 50.4}, {"smiles": "O=C(NCc1cccs1)[C@H]1CC[C@@H]2[C@@H](CCN2Cc2ccoc2)O1", "INHIBITION": -5.31}, {"smiles": "Cn1cc(C(=O)N2CCCN(c3cccnn3)CC2)c2ccccc21", "INHIBITION": -0.532}, {"smiles": "CO[C@@H]1CC[C@H]2[C@H]1OCCN2Cc1ccc(F)cc1", "INHIBITION": 25.3}, {"smiles": "FC(F)(F)c1cc(C2CCNCC2)nc(-c2ccsc2)n1", "INHIBITION": 1.62}, {"smiles": "CNc1ncc(-c2ccc(NC(=O)[C@@H]3CCCCN3)cc2)cn1", "INHIBITION": 4.08}, {"smiles": "Cc1ccc(C(C)(O)CNC(=O)NCCc2ccc3c(c2)CCO3)o1", "note": "(centres undefined)", "INHIBITION": 23.2}, {"smiles": "CC(C)CN1CCC2(CCN(Cc3ccoc3)CC2)C1=O", "INHIBITION": 50.7}, {"smiles": "CC(c1nc(-c2cccnc2)no1)N(C)CCCOc1ccccc1", "note": "(centres undefined)", "INHIBITION": 18.5}, {"smiles": "O=c1c2cnc(N3CCCCC3)nc2ccn1Cc1ccco1", "INHIBITION": -33.7}, {"smiles": "O=C(CN1CC(c2nc(Cc3ccccc3)no2)C1)NCC1CCCO1", "note": "(centres undefined)", "INHIBITION": 2.55}, {"smiles": "COc1ccc2[nH]cc(C(=O)N3C[C@@H](O)[C@H](N4CCOCC4)C3)c2c1", "INHIBITION": 29.5}, {"smiles": "Cc1ccc(OCC2CCCN(C(=O)CCn3ccccc3=O)C2)cc1", "note": "(centres undefined)", "INHIBITION": 18.5}, {"smiles": "CN(C)C(=O)NCc1cc2n(n1)CCCN(CC1[C@H]3CNC[C@@H]13)C2", "note": "(some centres undefined)", "INHIBITION": -14.6}, {"smiles": "CC(Nc1ncnc2c1CCNC2)c1ccc(C(C)(C)C)cc1", "note": "(centres undefined)", "INHIBITION": 65}, {"smiles": "N#Cc1ccc(NCC(=O)Nc2ncn(Cc3cccnc3)n2)cc1", "INHIBITION": 72.3}, {"smiles": "Cc1cccc(N2CCN(c3ccn4c(=O)[nH]nc4n3)CC2)c1C", "INHIBITION": 65.8}, {"smiles": "Cn1ccnc1SCCNc1cc(N2CCOCC2)ncn1", "INHIBITION": -7.85}, {"smiles": "CCC[C@@H]1CN(Cc2ccc(N(C)C)nc2)C[C@H]1N(C)C", "INHIBITION": 36.5}, {"smiles": "Cc1nccc(C(=O)N2CCCN(Cc3nccn3C(C)C)CC2)n1", "INHIBITION": 29.3}, {"smiles": "CCOc1nc2cnccc2n(CC(=O)NCc2ccc(C)cc2)c1=O", "INHIBITION": 53.1}, {"smiles": "Cc1noc(C)c1C1CCCN1C(=O)c1cn2ccsc2n1", "note": "(centres undefined)", "INHIBITION": 12.9}, {"smiles": "CCN1CCN(CCNc2nc3ccc(C)cc3c(=O)n2C)CC1", "INHIBITION": 71.7}, {"smiles": "CNc1[nH]nc(N)c1NC(=O)c1ccccc1", "INHIBITION": 17.6}, {"smiles": "O=C(Nc1cnccn1)[C@@H]1CC[C@@H]2[C@@H](CCN2Cc2nccs2)O1", "INHIBITION": 43.4}, {"smiles": "CCN(CC)C(=O)NC(C)c1ccc(Oc2cccnc2)c(F)c1", "note": "(centres undefined)", "INHIBITION": 36.3}, {"smiles": "CC(C)(NC(=O)Cc1ccccc1F)C(=O)O", "INHIBITION": -16}, {"smiles": "Cc1ccc(-c2nc(CNCC3CN(C)CCO3)cs2)o1", "note": "(centres undefined)", "INHIBITION": 41.4}, {"smiles": "Cc1csc2nc3n(c(=O)c12)CCN(C(=O)c1ccncc1)CC3", "INHIBITION": 56.9}, {"smiles": "CCc1ncncc1C(=O)NCCNS(=O)(=O)c1ccccc1", "INHIBITION": -118}, {"smiles": "O=C(c1ccccn1)N1CCC(Cc2cnc3[nH]ccc3c2)CC1", "INHIBITION": -12.2}, {"smiles": "NC(=O)c1nc2c(s1)CCN(C(=O)Nc1cccc(Cl)c1)CC2", "INHIBITION": 80.2}, {"smiles": "CC(=O)Nc1ccc(CCC2(NC(=O)C3CC3)CCCCC2)cn1", "INHIBITION": 59.2}, {"smiles": "Cc1cc(-c2cncnc2)nc(C2CCCN2S(C)(=O)=O)n1", "note": "(centres undefined)", "INHIBITION": 31.3}, {"smiles": "CCn1ccc(-c2cc(C(=O)O)n3nc(C)c(Cl)c3n2)n1", "INHIBITION": 12.3}, {"smiles": "O=C(NCc1ccc(CO)cc1)C1CCOc2ccccc2C1", "note": "(centres undefined)", "INHIBITION": 5.91}, {"smiles": "CN(C)[C@@H]1CCN(C(=O)C2CCOCC2)[C@H]1Cc1ccncc1", "INHIBITION": 0.804}]}]}
